Reference: the supplement of paper PMC11732987, “Enantioselective OTUD7B fragment discovery through chemoproteomics screening and high-throughput optimisation” (Communications Chemistry, 2025)
A number with no mark means an inactive call.

Columns and labels:
Experiment in all cases: log2 ratio of Biotin-Ahx-Ub-VS probe labelling (fragment/DMSO); higher = less target engagement (more negative = stronger competition), active = hit call of the paper (q ≤ 0.05, log2 ratio ≤ -1)
Details in all cases: compound concentration: 200 uM; treatment time: 3 h
[1] = biological target: UniProt O00507
How it was run: (§1)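 Values give the average log2 ratio of fragment to vehicle, assessed by unpaired t-test on global-median-normalised Spectronaut label-free quantities. Proteins needed ≥2 unique peptides. HEK293T lysate (495 µg per sample) was treated in triplicate with fragment at 200 µM or vehicle for 3 h and then with Biotin-Ahx-Ub-VS at 0.5 µM final for 1 h. Labelled DUBs were NeutrAvidin-enriched, digested and run by diaPASEF LC-MS/MS.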

[2] = biological target: UniProt P51784
How it was run: as §1

[3] = biological target: T1, UniProt Q5T2D3
T1 sequence (whole entry): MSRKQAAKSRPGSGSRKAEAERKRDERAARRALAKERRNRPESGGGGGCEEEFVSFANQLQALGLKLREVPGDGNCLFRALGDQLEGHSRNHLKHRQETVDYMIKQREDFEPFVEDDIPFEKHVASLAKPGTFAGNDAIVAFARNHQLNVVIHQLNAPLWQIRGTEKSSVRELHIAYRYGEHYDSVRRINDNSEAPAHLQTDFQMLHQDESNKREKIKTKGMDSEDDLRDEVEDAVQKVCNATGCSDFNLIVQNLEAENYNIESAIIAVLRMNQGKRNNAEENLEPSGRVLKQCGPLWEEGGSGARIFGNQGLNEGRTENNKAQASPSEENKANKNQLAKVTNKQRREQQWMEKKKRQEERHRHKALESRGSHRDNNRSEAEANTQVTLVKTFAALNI
How it was run: as §1

[4] = biological target: T2, UniProt Q8TE49
T2 sequence (whole entry): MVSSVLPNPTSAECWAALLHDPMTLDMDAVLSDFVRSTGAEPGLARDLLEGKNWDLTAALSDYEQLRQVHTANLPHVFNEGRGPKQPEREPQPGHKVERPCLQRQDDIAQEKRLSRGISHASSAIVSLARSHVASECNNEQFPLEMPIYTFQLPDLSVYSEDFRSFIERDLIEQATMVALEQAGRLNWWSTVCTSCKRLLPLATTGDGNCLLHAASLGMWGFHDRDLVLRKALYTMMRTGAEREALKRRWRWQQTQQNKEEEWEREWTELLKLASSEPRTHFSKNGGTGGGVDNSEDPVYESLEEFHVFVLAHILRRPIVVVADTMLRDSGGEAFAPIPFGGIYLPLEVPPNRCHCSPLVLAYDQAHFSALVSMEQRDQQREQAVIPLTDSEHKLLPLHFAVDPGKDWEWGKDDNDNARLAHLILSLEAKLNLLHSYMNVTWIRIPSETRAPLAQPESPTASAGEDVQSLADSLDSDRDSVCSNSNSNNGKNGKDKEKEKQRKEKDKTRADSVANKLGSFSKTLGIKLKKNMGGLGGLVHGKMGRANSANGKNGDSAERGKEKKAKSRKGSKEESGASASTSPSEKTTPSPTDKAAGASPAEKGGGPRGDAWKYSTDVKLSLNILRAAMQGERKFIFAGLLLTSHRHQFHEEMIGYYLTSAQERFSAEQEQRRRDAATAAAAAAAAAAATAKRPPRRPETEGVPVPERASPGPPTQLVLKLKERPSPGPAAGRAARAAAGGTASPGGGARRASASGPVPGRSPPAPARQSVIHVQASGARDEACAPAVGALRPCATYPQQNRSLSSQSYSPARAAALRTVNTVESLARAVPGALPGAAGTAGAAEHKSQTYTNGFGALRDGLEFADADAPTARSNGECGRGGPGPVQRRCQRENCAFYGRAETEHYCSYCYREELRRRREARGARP
How it was run: as §1

[5] = biological target: T3, UniProt Q9P2H5
T3 sequence (whole entry): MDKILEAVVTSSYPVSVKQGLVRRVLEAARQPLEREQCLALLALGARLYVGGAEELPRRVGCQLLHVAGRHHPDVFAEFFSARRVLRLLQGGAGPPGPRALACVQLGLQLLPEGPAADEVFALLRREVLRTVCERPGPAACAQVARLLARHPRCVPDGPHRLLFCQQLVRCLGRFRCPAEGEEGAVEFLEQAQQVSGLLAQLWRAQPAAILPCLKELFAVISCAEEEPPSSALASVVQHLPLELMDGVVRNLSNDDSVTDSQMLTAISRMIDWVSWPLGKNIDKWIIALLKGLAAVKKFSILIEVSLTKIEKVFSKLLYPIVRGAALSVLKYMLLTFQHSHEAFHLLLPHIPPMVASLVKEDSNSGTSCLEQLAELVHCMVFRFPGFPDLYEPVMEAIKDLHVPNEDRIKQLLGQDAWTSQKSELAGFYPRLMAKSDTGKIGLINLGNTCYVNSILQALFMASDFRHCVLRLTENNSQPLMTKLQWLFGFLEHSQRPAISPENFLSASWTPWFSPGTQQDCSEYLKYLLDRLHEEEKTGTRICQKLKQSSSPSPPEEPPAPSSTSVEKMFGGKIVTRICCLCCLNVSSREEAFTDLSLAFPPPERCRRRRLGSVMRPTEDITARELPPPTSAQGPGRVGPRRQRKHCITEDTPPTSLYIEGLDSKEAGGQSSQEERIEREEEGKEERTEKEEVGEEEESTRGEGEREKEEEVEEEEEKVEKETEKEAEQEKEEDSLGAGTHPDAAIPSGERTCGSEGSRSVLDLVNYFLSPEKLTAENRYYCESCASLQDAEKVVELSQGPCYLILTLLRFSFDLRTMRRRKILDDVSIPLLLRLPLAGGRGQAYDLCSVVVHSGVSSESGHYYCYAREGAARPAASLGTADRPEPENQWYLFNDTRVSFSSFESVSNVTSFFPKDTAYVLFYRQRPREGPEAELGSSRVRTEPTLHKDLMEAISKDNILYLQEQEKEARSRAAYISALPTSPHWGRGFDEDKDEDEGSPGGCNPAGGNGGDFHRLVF
How it was run: as §1

[6] = biological target: T4, UniProt Q9UGI0
T4 sequence (whole entry): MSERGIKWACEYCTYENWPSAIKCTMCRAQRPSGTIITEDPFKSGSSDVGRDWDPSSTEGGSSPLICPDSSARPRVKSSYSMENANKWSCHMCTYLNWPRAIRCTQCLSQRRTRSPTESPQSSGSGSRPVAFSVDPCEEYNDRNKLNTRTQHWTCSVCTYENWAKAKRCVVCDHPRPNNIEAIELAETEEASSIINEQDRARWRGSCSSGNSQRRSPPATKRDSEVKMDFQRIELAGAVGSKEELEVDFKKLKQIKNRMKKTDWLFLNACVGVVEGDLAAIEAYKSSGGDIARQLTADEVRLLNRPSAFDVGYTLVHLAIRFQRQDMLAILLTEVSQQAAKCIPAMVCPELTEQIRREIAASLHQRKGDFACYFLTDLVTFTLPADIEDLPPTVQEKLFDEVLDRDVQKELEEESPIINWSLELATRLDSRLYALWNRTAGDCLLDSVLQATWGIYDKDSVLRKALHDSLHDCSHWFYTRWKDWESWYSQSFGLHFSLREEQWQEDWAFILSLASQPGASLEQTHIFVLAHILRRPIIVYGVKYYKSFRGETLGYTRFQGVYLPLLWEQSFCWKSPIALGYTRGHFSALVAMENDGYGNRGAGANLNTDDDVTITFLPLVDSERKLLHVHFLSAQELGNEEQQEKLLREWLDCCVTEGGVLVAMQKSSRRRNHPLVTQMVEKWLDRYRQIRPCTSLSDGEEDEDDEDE
How it was run: as §1

[7] = biological target: T5, YOD1 (UniProt Q5VVQ6)
T5 sequence (whole entry): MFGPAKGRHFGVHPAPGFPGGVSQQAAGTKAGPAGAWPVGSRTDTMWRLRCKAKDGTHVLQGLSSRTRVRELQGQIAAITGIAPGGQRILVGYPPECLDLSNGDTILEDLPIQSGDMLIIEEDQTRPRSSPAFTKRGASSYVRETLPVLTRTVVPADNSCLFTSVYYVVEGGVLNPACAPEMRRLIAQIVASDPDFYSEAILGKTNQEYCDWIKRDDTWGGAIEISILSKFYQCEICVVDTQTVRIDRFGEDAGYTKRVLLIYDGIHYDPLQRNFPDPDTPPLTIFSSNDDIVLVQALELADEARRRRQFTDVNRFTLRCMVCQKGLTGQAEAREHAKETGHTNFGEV
How it was run: as §1

UniProt O00507, sequence (O00507 whole entry, the tested form may be a part): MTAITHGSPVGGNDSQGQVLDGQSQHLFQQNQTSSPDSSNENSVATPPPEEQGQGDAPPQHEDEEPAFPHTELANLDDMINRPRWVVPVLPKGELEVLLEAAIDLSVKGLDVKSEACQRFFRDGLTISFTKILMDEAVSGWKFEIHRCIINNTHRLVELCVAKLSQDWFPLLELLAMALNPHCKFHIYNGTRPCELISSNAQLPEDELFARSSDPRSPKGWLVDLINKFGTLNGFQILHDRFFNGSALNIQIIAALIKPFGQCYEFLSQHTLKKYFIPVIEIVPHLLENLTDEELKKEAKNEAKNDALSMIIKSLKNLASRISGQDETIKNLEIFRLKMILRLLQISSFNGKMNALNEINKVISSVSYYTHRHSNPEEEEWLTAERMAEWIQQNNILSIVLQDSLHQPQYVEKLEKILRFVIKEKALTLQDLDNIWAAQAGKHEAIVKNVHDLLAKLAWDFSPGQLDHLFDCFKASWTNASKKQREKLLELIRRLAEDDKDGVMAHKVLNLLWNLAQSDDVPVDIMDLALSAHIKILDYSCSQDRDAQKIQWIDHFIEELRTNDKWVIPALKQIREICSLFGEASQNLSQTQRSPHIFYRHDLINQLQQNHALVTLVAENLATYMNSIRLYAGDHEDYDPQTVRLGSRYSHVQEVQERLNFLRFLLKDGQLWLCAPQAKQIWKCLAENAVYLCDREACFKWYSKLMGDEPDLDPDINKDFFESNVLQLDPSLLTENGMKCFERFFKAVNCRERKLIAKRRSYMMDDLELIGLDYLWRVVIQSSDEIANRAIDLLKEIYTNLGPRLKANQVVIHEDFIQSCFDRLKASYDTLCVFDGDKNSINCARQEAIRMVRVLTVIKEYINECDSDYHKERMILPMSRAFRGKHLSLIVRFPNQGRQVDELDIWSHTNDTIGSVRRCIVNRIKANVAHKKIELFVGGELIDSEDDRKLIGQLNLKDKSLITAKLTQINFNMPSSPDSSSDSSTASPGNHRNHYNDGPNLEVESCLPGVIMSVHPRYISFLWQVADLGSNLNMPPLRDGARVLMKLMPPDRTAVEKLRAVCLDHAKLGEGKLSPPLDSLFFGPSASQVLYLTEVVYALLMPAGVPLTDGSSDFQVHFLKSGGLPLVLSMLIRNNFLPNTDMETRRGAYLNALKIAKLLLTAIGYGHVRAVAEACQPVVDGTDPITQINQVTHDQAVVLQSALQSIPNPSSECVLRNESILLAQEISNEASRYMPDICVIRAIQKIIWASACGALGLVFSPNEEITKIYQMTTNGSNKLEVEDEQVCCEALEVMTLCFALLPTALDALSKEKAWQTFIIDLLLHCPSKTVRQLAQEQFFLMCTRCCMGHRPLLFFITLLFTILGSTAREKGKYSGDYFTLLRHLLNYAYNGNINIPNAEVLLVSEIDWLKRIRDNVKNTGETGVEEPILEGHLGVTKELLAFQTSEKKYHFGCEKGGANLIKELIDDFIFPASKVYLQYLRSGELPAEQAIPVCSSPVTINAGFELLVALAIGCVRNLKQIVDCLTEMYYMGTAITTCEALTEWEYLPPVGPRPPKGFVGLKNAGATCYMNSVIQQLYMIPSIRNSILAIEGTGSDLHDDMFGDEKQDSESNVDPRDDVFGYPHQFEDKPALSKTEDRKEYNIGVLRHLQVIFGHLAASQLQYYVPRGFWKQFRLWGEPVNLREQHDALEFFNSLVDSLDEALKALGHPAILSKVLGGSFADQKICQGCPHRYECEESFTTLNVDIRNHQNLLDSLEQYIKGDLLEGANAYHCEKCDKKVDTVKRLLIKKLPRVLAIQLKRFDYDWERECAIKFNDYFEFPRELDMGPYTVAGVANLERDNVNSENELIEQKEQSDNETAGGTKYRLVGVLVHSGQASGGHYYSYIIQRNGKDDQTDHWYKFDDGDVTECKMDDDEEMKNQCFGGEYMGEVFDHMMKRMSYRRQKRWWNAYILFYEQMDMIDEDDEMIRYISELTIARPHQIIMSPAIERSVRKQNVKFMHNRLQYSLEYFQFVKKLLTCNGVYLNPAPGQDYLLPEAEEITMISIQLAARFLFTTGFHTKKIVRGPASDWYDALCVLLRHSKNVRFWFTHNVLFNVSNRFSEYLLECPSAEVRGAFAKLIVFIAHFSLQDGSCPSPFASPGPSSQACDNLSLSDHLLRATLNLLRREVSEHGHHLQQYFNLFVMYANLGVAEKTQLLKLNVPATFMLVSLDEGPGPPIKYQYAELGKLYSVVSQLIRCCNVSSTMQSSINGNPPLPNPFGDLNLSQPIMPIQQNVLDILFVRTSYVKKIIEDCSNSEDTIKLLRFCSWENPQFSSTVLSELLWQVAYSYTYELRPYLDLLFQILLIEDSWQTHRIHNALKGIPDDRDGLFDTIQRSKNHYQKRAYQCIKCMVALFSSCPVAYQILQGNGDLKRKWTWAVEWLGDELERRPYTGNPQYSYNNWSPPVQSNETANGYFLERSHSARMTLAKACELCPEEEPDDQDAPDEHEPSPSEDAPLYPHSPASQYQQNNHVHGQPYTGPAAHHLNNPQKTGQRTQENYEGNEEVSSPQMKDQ
UniProt P51784, sequence (P51784 whole entry): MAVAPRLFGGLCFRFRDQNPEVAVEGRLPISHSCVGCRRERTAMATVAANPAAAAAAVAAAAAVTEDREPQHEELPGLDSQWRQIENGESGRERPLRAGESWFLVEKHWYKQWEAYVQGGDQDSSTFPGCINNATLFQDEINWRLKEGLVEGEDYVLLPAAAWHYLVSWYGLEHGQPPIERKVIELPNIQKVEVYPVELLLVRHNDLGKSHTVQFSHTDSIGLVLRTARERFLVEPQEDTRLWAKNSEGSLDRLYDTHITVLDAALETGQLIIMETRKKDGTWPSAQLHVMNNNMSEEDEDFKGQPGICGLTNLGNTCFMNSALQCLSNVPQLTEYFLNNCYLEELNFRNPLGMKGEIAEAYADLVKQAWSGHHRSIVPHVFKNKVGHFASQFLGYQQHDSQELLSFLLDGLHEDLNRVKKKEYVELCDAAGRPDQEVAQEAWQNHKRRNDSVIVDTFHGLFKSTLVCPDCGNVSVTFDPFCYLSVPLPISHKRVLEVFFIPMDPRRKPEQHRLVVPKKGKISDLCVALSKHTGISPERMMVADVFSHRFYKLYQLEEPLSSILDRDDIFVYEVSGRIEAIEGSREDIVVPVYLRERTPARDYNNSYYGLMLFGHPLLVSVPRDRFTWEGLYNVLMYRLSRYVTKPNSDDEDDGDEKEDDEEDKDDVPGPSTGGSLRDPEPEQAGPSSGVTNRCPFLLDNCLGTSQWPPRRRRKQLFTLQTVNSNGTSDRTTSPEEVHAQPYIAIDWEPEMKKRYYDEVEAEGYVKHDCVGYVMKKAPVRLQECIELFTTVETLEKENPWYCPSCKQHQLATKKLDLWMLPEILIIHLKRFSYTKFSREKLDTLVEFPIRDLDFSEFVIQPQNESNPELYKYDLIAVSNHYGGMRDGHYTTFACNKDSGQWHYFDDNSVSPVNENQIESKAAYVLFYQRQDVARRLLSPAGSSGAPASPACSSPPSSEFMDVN

Structure (SMILES) | log2 ratio of Biotin-Ahx-Ub-VS probe labelling [1] | log2 ratio of Biotin-Ahx-Ub-VS probe labelling [2] | log2 ratio of Biotin-Ahx-Ub-VS probe labelling [3] | log2 ratio of Biotin-Ahx-Ub-VS probe labelling [4] | log2 ratio of Biotin-Ahx-Ub-VS probe labelling [5] | log2 ratio of Biotin-Ahx-Ub-VS probe labelling [6] | log2 ratio of Biotin-Ahx-Ub-VS probe labelling [7]
CC1CN(c2ccc(NC(=O)CCl)cc2)CC(C)O1 (stereo not given) | -0.0662 | 0.0387 | -0.298 | -0.392 | -0.0224 | -0.221 | -0.123
Cc1conc1C1CN(C(=O)CCl)C1 | -0.553 | -0.677 | -0.923 | -1.71 (active) | -0.584 | -0.885 | -1.1 (active)
Cc1noc(N2CCN(C(=O)CCl)CC2)n1.Cl | 0.416 | 0.139 | -0.466 | -0.674 | -0.642 | -0.369 | 0.313
Cl.Cn1c(CNC(=O)CCl)nc2cccnc21 | -0.348 | -0.0765 | -0.354 | -0.488 | -0.199 | -0.199 | -0.334
Cl.O=C(CCl)N1CCc2ncncc2C1 | -0.362 | 0.0954 | -0.274 | -0.964 | -0.288 | -1.57 (active) | 0.055
Cl.O=C(CCl)NCCN1CCc2ccccc21 | -0.631 | -0.722 | -0.805 | -0.934 | -0.844 | -0.971 | -0.814
Cl.O=C(CCl)NCCc1ncc(F)cc1F | 0.000732 | -0.132 | -0.431 | -0.85 | -0.675 | -0.786 | -0.195
O=C(CCl)NCC(=O)N1CCCC1 | -0.0296 | 0.172 | -0.355 | -0.471 | -0.207 | -0.151 | -0.225
O=C(CCl)N1CCC(C(O)c2ccc(F)cc2)CC1 (stereo not given) | -0.0622 | 0.5 | -0.0566 | -0.301 | 0.167 | -0.181 | -0.00174
Cc1nc(CC2CCN(C(=O)CCl)CC2)no1 | -0.771 | -0.658 | -0.786 | -1.04 (active) | -0.59 | -0.834 | -0.679
Cc1cc(C2CCCN2C(=O)CCl)nn1C.Cl (stereo not given) | -0.0169 | -0.386 | -0.106 | -0.432 | -0.247 | 0.115 | -0.199
Cl.Cn1nccc1C(NC(=O)CCl)c1ccccc1 (stereo not given) | 0.249 | -0.121 | -0.172 | -0.655 | -0.154 | -0.583 | 0.125
O=C(CCl)Nc1cc2c(cc1Cl)OCCO2 | 0.223 | 0.121 | -0.437 | -0.908 | -0.253 | -0.402 | 0.302
Cn1cc(CN(Cc2ccc(Cl)cc2)C(=O)CCl)cn1 | -0.606 | -0.11 | 0.147 | -0.82 | -0.065 | -0.327 | -0.0228
COCC1C=CCCN1C(=O)CCl (stereo not given) | -0.284 | -0.0747 | -0.118 | -0.259 | -0.0309 | -1.01 (active) | -0.0106
COc1cccc(CN(C)C(=O)CCl)c1 | -0.462 | -0.179 | -0.0411 | -0.149 | 0.258 | -1.23 (active) | 0.0172
Cl.O=C(CCl)NCc1ccnc(Oc2ccccc2F)c1 | -0.125 | 0.0358 | -0.167 | -0.406 | -0.188 | -0.246 | -0.103
O=C(CCl)NCCc1ccc2c(c1)OCCO2 | -0.489 | 0.0955 | -0.249 | -0.327 | -0.0308 | -0.256 | -0.414
CCN(C(=O)CCl)C1CCCCC1 | 0.476 | 0.0309 | -0.00741 | -0.32 | -0.0524 | 0.069 | 0.333
O=C(CCl)Nc1ccc(F)cc1Cl | -0.442 | -0.238 | -0.425 | -1.35 | -0.211 | -1.18 (active) | -0.759
Cc1nc(CNC(=O)CCl)c2ccccn12.Cl | 0.444 | -0.0444 | -0.454 | -0.499 | -0.818 | -0.311 | 0.114
O=C(O)C1Cc2ccccc2CN1C(=O)CCl (stereo not given) | -0.298 | -0.0646 | -0.268 | -0.664 | -0.394 | -0.642 | -0.0629
O=C(CCl)N1CCC(OCc2ccccc2F)CC1 | -0.226 | 0.146 | -0.173 | -0.355 | 0.097 | -0.394 | 0.135
O=C(CCl)NC1CCCCNC1=O (stereo not given) | -0.323 | -0.117 | -0.329 | -0.574 | -0.277 | -0.309 | -0.218
O=C(CCl)N1CCOC2(CCC2)C1 | 0.31 | 0.244 | 0.00991 | -0.696 | 0.0475 | -0.71 | 0.154
